Compound activity as filed in PubChem.
The list is not random: actives were taken first. Their share in the collection is about 3.7%.
Mtb bLac sens = beta-lactam sensitization of Mtb H37Rv; inhibition, % at 25 µM; 330,000 compounds, 0.27% hits; M. tuberculosis H37Rv growth with meropenem, percent inhibition;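 note: growth measured after seven days incubation then overnight dye step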
Mtb FBA inh = inhibitors of M. tuberculosis fructose-bisphosphate aldolase; P9WQA3; purified M. tuberculosis FBA, fluorescence read-out; inhibition, % at 1 µM; 360,000 compounds, 2.3% hits; AID 588726; in the data active = inhibition above about 27%
Target sequence (P9WQA3 whole entry, looked up): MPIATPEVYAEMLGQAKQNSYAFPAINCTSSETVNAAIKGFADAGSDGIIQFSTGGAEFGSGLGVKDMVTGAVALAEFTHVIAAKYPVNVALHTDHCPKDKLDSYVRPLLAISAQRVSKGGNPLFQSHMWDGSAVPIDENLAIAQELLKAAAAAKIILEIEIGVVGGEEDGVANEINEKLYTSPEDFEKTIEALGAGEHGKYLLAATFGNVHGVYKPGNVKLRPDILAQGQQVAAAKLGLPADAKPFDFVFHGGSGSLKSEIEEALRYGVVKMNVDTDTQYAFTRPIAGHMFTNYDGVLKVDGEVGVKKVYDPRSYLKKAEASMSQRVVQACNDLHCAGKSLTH
FadD28 FP inh = inhibitors of Mycobacterium tuberculosis FadD28 bisubstrate binding | 360,000 compounds, 0.22% hits | AID 588549 | FadD28 bisubstrate probe binding, fluorescence polarization | inhibition, % at 12.5 µM; in the data active = inhibition above about 8.5%, passing the limit was not always enough
GDH-TPI counter-1 = GDH-TPI coupled enzyme inhibition counter-screen; inhibition, % at 4.8 µM; 360,000 compounds, 1.2% hits; AID 588335; GDH-TPI coupled enzyme counterscreen, NADH absorbance; in the data active = inhibition above about 30%
Rv3671c protease = inhibits the M. tuberculosis serine protease Rv3671c; 320,000 compounds, 0.048% hits; P9WHR9; inhibition, % at 5.96 µM; AID 2606; in the data active = inhibition above about 38%;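 note: extracellular domain of Rv3671c used as enzyme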
Mtb UGM inh = inhibitors of M. tuberculosis UDP-galactopyranose mutase | inhibition, % at 10 µM | P9WIQ1 | 320,000 compounds, 0.06% hits | purified UGM, fluorescence polarization probe displacement; in the data active = inhibition above about 10%, passing the limit was not always enough
Target sequence (P9WIQ1 whole entry, looked up): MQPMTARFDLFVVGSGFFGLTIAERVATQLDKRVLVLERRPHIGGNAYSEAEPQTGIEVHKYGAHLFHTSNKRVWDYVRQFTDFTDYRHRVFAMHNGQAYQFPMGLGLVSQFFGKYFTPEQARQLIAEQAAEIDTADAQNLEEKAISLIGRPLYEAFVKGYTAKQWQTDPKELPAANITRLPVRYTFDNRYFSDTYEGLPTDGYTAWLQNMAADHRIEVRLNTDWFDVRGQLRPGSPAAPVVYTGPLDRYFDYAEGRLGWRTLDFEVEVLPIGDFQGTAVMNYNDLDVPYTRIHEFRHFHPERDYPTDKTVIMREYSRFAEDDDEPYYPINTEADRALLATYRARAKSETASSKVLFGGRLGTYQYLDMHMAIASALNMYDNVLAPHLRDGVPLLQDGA
Mtb FBA confirm = confirmation of M. tuberculosis fructose-bisphosphate aldolase inhibitors; shares compounds with Mtb FBA inh; 5,600 compounds, 78% hits; inhibition, % at 1 µM; purified M. tuberculosis FBA, fluorescence read-out; in the data active = inhibition above about 27%
GDH-TPI counter-2 = inhibits GDH-TPI coupling enzymes, flagging Mtb FBA hits | shares compounds with Mtb FBA inh | GDH-TPI coupled enzyme counterscreen, fluorescence | inhibition, % at 1 µM | 5,600 compounds, 81% hits | AID 652141; in the data active = inhibition above about 10%
GDH-TPI dose = counter-screen for M. tuberculosis FBA inhibitors: GDH-TPI dose response; shares compounds with Mtb FBA inh; GDH-TPI coupled enzyme assay, fluorescence, artifact counterscreen; IC50, µM; 170 compounds, 79% hits; AID 652145
Of the large screens only hits and unclear results are named; the others gave an inactive call (follow-up assays come after a bar, where shown); ! = not confirmed by another sample. Unless noted, the rule behind the calls is not given here.

C#CCN(Cc1ccco1)C(=O)c1cc(COc2cccc3cccnc23)on1	none (no result: Mtb bLac sens, Rv3671c protease, Mtb UGM inh)
O=C(NNC(=O)c1cccs1)c1ccc([N+](=O)[O-])cc1	none (no result: Mtb FBA inh, FadD28 FP inh, GDH-TPI counter-1)
Cc1cc(C)c(C)c(S(=O)(=O)Nc2ccccc2C(=O)O)c1C	Mtb FBA inh 27 | Mtb FBA confirm inactive | GDH-TPI counter-2 11
Cc1ccc2nc(-c3ccc(NC(=O)CSc4nccc(=O)[nH]4)cc3)sc2c1	Mtb FBA inh 52.7 | Mtb FBA confirm active | GDH-TPI counter-2 active
COC(=O)c1ccccc1OCc1cc(=O)oc2ccc(C)cc12	none (no result: Mtb bLac sens, GDH-TPI counter-1, Rv3671c protease, Mtb UGM inh)
Cc1c(Br)c(C(=O)NCc2cc3cc(Cl)ccc3[nH]2)nn1C	Mtb FBA inh 66 | Mtb FBA confirm 85 | GDH-TPI counter-2 84
N=c1c(S(=O)(=O)c2ccc(Cl)cc2)cc2c(=O)n3ccccc3nc2n1CCc1ccccc1	none
Cn1c2ccccc2c(=O)c2ccc(C#CC3(N)CCCCC3)cc21	Mtb FBA inh 92 | Mtb FBA confirm 35 | GDH-TPI counter-2 19
O=C(N/N=C/c1ccc(O)c(O)c1)c1ccc(-n2cnnn2)cc1	Mtb FBA inh 52 | Mtb FBA confirm 52 | GDH-TPI counter-2 52
O=C(NC(=S)N1CC=CCC1)c1ccccc1	none (no result: Mtb bLac sens, Rv3671c protease, Mtb UGM inh)
O=C(N/N=C/c1ccc([N+](=O)[O-])cc1)c1cc(-c2ccc3c(c2)OCO3)n[nH]1	none
C[C@H]1COc2c(N3CCN(C)CC3)c(F)cc3c(=O)c(C(=O)O)cn1c23	Mtb FBA inh 55 | Mtb FBA confirm active | GDH-TPI counter-2 162
CCCCn1nc2cc(C(=O)NC[C@@H]3CCCO3)ccc2c1OCC	Mtb FBA inh 63 | Mtb FBA confirm 124 | GDH-TPI counter-2 95
CCOC(=O)C(C)Sc1nc(-c2cccs2)ccc1C#N (stereo not drawn)	Mtb FBA inh 41 | Mtb FBA confirm inactive | GDH-TPI counter-2 inactive
Nc1c(C(=O)Nc2ccccc2)sc2nc(N3CCOCC3)c3c(c12)CCCC3	Mtb FBA inh 51 (no result: Mtb bLac sens, Rv3671c protease, Mtb UGM inh) | Mtb FBA confirm 158 | GDH-TPI counter-2 160
Cc1csc(NC(=O)C(C)N2C(=O)c3ccccc3S2(=O)=O)n1 (stereo not drawn)	none
COc1ccc(C2=NN(c3ccccc3)C(c3cn(CCC(=O)O)nc3-c3ccccc3)C2)cc1 (stereo not drawn)	Mtb FBA inh 108 | Mtb FBA confirm inactive | GDH-TPI counter-2 19
Cc1cc(C)cc(NC(=S)Nc2cccc3ccccc23)c1	Mtb FBA inh 42 | Mtb FBA confirm 147 | GDH-TPI counter-2 129
CC(C(=O)NC(C)(C)C)N1C(=O)c2cccc3cccc(c23)C1=O (stereo not drawn)	Mtb FBA inh 27 | Mtb FBA confirm inactive | GDH-TPI counter-2 inactive
Cc1ccc(-c2ccc(CN3C(C)C(=O)N(Cc4cn(Cc5ccco5)nn4)CCS3(=O)=O)cc2)c(C)c1 (stereo not drawn)	none (no result: Mtb bLac sens, GDH-TPI counter-1, Rv3671c protease, Mtb UGM inh)
COc1cc2c(cc1O)C[C@H]1NCCc3cc4c(c-2c31)OCO4	Mtb FBA inh 30 | Mtb FBA confirm 108 | GDH-TPI counter-2 89
COc1ccc(-c2ccc3nnc(SCC(N)=O)n3n2)cc1	Mtb FBA inh 29.1 | Mtb FBA confirm 85.3 | GDH-TPI counter-2 60.5
Cc1cc(Br)ccc1SCC(=O)OCC(=O)NCc1ccco1	none
CCc1cccc(NC(=S)Nc2cccc3ccccc23)c1	Mtb FBA inh 46 | Mtb FBA confirm 86 | GDH-TPI counter-2 77
COc1ccc2[nH]c3c(NCCN4CCCCC4)ncnc3c2c1	none
CNc1ccc2ncc(-c3ccccc3NC(C)=O)n2n1	Mtb FBA inh 47 (no result: Mtb bLac sens, Rv3671c protease, Mtb UGM inh) | Mtb FBA confirm inactive | GDH-TPI counter-2 inactive
O=C(CN1C(=O)NC(c2ccccc2)(c2ccccc2)C1=O)NCCc1ccc(F)cc1	none
C#CCOc1ccc(CNC[C@H]2O[C@@H](n3ccc(N)nc3=O)[C@H](O)[C@@H]2O)cc1	none (no result: Mtb bLac sens, Rv3671c protease, Mtb UGM inh)
CCC1CCCN1Cn1cnc2c([nH]c3ccc(C)cc32)c1=O (stereo not drawn)	Mtb FBA inh 41 | Mtb FBA confirm active | GDH-TPI counter-2 active
CCOc1ccc(C2=Nn3c(nnc3-c3ccccc3OC)SC2)cc1	none
Fc1ccc(NC(=S)Nc2cccc3ccccc23)cc1F	Mtb FBA inh 49 | Mtb FBA confirm inactive | GDH-TPI counter-2 17
N#CC12COC3(CCCCC3C1(C#N)C#N)OC2=N (stereo not drawn)	Mtb FBA inh 38.6 | Mtb FBA confirm 75.3 | GDH-TPI counter-2 61.1
CCC1Nc2ncnc(N3CCCCC3)c2N(Cc2ccc(OC)cc2)C1=O (stereo not drawn)	none
CCN(CC)CCn1c2ccccc2c2cnc(N)c(C#N)c21	Mtb FBA inh 29 | Mtb FBA confirm active | GDH-TPI counter-2 180
Cc1cccc(NC(=S)Nc2cccc3ccccc23)c1	Mtb FBA inh 47 | Mtb FBA confirm 143 | GDH-TPI counter-2 112
Cc1nn(-c2ccccc2C(=O)O)c(=O)c2ccccc12	none
CN(C)c1ccc(NC(=O)Nc2ccc3c(c2)c(=O)n(C)n3Cc2ccc(Cl)cc2)cc1	none (no result: Mtb bLac sens, Rv3671c protease, Mtb UGM inh)
OC(c1ccccc1)c1ncc(-c2cccc(C(F)(F)F)c2)[nH]1 (stereo not drawn)	none (no result: Mtb bLac sens, Rv3671c protease, Mtb UGM inh)
O=c1[nH]c(NCCO)nc2c1C1(CCCCC1)Cc1ccccc1-2	Mtb FBA inh 98 | Mtb FBA confirm inactive | GDH-TPI counter-2 inactive
c1ccc(-c2csc(-c3ccncc3)n2)cc1	none
COc1cc(C(O)c2nc(-c3ccncc3)cs2)ccc1F (stereo not drawn)	none (no result: Mtb bLac sens, Rv3671c protease, Mtb UGM inh)
CCN1CCN(Cc2ccc(NC(=O)c3ccc(C)c(NC(=O)c4cccc5[nH]ccc45)c3)cc2C(F)(F)F)CC1	Mtb FBA inh 30! | Mtb FBA confirm active | GDH-TPI counter-2 active
CC1CCCC(NC(=O)COC(=O)COc2ccc(Br)cc2)C1C (stereo not drawn)	none
CCc1nc2ccc(C(=O)Nc3cccc(OC)c3)cn2c1N(CC)Cc1cccc(Br)c1	none (no result: Mtb bLac sens, Rv3671c protease, Mtb UGM inh)
Cc1ccc(NC(=S)Nc2cccc3ccccc23)cc1	none
Cc1cc(N2CCN(C)CC2)nc2ccc(NC(=S)N3CCN(c4ccc(Cl)cc4)CC3)cc12	Mtb FBA inh 27.1 | Mtb FBA confirm 134.9 | GDH-TPI counter-2 127.8
Cc1ccc(-n2nc(C)c3c(C)c(CCC(=O)O)c(C)nc32)cc1C	Mtb FBA inh 40.2 | Mtb FBA confirm inactive | GDH-TPI counter-2 inactive
CC(=O)NC1CCCC(NC(C)=O)C1 (stereo not drawn)	none (no result: Mtb bLac sens, Rv3671c protease, Mtb UGM inh)
Cc1cc2ncc(-c3cccs3)nc2cc1C	Mtb FBA inh 73 (no result: Rv3671c protease) | Mtb FBA confirm 68 | GDH-TPI counter-2 58
CC(NC(=O)c1ccccc1NS(C)(=O)=O)c1ccccc1 (stereo not drawn)	Mtb FBA inh 42 | Mtb FBA confirm 133 | GDH-TPI counter-2 106
